Screens deposited in PubChem by National Center for Advancing Translational Sciences (NCATS).
HT1080 IDH1KD tx = qHTS for induction of synthetic lethality in tumor cells producing 2HG: qHTS for the HT-1080-IDH1KD cell line; 360,000 tested, 2% active; Potency, µM (highest dose often 46.1 µM), for the others: top-dose activity, negative = toxicity, hits mostly cytotoxic; HT-1080 IDH1 knockdown viability, ATP luminescence, 48 h;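 note: 0% = DMSO wells and -100% = cell-free medium wells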
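In this qHTS, HT-1080 cells depleted of IDH1 are exposed for 48 h at 37 °C to compound titrations. Toxicity is scored from CellTiter-Glo luminescence, with DMSO as full viability and medium alone as none.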
HT1080NT lethal = qHTS for induction of synthetic lethality in tumor cells producing 2HG: qHTS for the HT-1080-NT fibrosarcoma cell line; HT-1080-NT fibrosarcoma viability, CellTiter-Glo ATP luminescence, 48 h; Potency, µM (top dose mostly 46.1 µM), inactives show at the top dose activity, negative = less viability, hits mostly cytotoxic; 360,000 tested, 1.6% active; AID 686970, 2013;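 note: NT is the 2HG producing partner of a matched IDH1 knockdown line; 0% = DMSO-treated cells and -100% = media-only wells without cells; nearly all actives have a fitted effect of over 55% in size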
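Viability of the 2HG-overproducing fibrosarcoma line after 48 hours of compound exposure at 37 degrees C was determined by luminescence with CellTiter-Glo, and concentration-effect curves were then fitted and categorized.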
KB-V1 cytotox = qHTS assay for MDR1-selective chemotherapeutics: Primary screen using the drug-selected MDR subline cells KB-V1; AID 1347076, 2019; 400,000 tested, 3.4% active; Potency, µM (highest dose often 46.1 µM), hits mostly cytotoxic; KB-V1 MDR cells viability, CellTiter-Glo, 72 h; note: % is set by controls: 0 for no effect and ±100 for the full control effect; nearly all actives have a fitted effect of over 60% in size
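KB-V1 MDR subline cells in DMEM (phenol-red free, 10% FBS) exposed to compounds in qHTS concentration series for 72 h at 37 degrees C. Viability read by CellTiter-Glo luminescence; concentration-effect curves fitted after normalization and correction.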
KB-3-1 cytotox = qHTS assay for MDR1-selective chemotherapeutics: Primary screen using the parental adenocarcinoma cell KB-3-1; KB-3-1 viability, CellTiter-Glo ATP luminescence, 72 h; Potency, µM (titrated, usually from 46.1 µM), actives largely listed as cytotoxic; 400,000 tested, 1.4% active; note: % is set by controls: 0 for no effect and ±100 for the full control effect; nearly all actives have a fitted effect of over 60% in size
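Using CellTiter-Glo luminescence, growth of non-resistant KB-3-1 adenocarcinoma cells is assessed 72 h after pin-tool compound addition at 37 °C. Normalized responses across the concentration series yield fitted curves.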
MCF10A rerep = A quantitative high throughput screen for small molecules that induce DNA re-replication in MCF 10a normal breast cells; Potency, µM (series often up to 46.1 µM), inactives show at the top dose activity, positive = re-replication, actives largely listed as activators; MCF 10A DNA re-replication, Hoechst nuclear intensity, 48 h; 350,000 tested, 2.9% active; AID 624296, 2012; note: % of control where 0% means no effect; nearly all actives have a fitted effect of over 50% in size
SW480 rerep = A quantitative high throughput screen for small molecules that induce DNA re-replication in SW480 colon adenocarcinoma cells. Potency, µM (series often up to 46.1 µM), without a hit: at the top dose re-replication activation, actives largely listed as activators. SW480 DNA re-replication, Hoechst DNA content imaging, 48 h. 340,000 tested, 1.8% active; note: % of control where 0% means no effect; nearly all actives have a fitted effect of over 55% in size
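Image-based DNA-content assay: after two days of treatment, nuclei were labelled with the DNA dye Hoechst and imaged, and hits were compounds raising the count of nuclei showing high fluorescence intensity.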
Active calls of the source: *; i = inactive; ? = inconclusive; / = not tested or not shown; [ ] = another dose, or the depositor's remark. A selection: hits, their analogues and other compounds. The true share with any hit is near 7.9%. Calls come from the whole dose curve; as a rule, active = well fitted curve in the direction sought with a large enough effect; inconclusive = small, poorly fitted or top-dose-only effect, or another doubt; inactive = no such curve, though single readings can be large; an effect the other way counts as inactive or inconclusive. Potency is the fitted concentration of half-maximal effect.

SMILES | HT1080 IDH1KD tx | HT1080NT lethal | KB-V1 cytotox | KB-3-1 cytotox | MCF10A rerep | SW480 rerep
O=C(c1ccc(S(=O)(=O)N2CCOCC2)cc1)N1CCN(c2ccccn2)CC1 | 9% | 11% | i | i | 1.5µM* | -39%
COc1ccc(-c2[nH]c(-c3cc(OC)c4c(c3)OCO4)nc2-c2ccccc2)cc1 | ? | ? | i | i | 13µM* | -4%
COc1cc(OC)c(C(=O)OCC(=O)Nc2cc(C)on2)cc1OC | -1% | 15% | ? | i | -7% | 2%
N#C/C(=C\c1ccccn1)c1nc2ccccc2s1 | -28% | ? | ? | i | 15µM* | 16µM*
CCOCCn1c(COc2ccc(C)cc2)nc2ccccc21 | 1% | 7% | 16µM* | ? | 19% | 104%
COc1ccc(/C=C/C(=O)NC(=S)NCc2ccccc2)cc1OC | ? | ? | i | i | 7% | 23µM*
Cc1cccc(C)c1OCC(O)CNC(C)C (centres undefined) | -1% | -2% | i | i | -26% | 1%
CC(=O)Nc1ccccc1NS(=O)(=O)c1ccc(Cl)cc1 | ? | -6% | 13µM* | ? | 26% | ?
O=C(Nc1nc(-c2ccccc2)nc2ccccc12)c1ccc(F)cc1 | 24% | 2% | i | i | 18µM* | ?
COc1cccc(/C=N/NC(=O)CNC(=O)COc2cccc(C)c2)c1O | 23µM* | ? | ? | ? | ? | ?
Cc1nc(N2N=C(c3ccc(Cl)cc3)CC2c2ccco2)sc1C(=O)N(C)C (centres undefined) | ? | -24% | ? | i | 23µM* | 18µM*
CN1C(=O)C2(Oc3ccccc3C3CC(c4ccccc4)=NN32)c2ccccc21 (centres undefined) | -17% | -28% | 18µM* | i | 20% | ?
CC1C/C(=N\Nc2ccc(S(N)(=O)=O)cc2[N+](=O)[O-])CC(C)(C)C1 (centres undefined) | ? | ? | i | i | 21µM* | 10%
Cc1ccc(OCCNC(=O)c2cccc(S(=O)(=O)NCc3ccccc3)c2)cc1 | 7.3µM* | ? | 8.2µM* | 4.6µM* | 6.5µM* | 6.5µM*
Cc1cc(C)cc(NS(=O)(=O)c2ccc3[nH]cc(C(=O)NCCc4ccccc4)c(=O)c3c2)c1 | / | / | ? | i | / | /
Cc1ccc(S(=O)(=O)Nc2ccc3c(c2)nc(C)n3C)cc1 | 0% | -3% | i | i | 2% | 3%
COc1ccccc1NC(=O)N(Cc1ccc2c(c1)OCO2)Cc1nc2ccccc2c(=O)[nH]1 | 12% | 7% | i | i | -4% | -5%[9.22 µM]
Cc1cc(/C=N\NC(=O)CC(=O)NC2CCCCC2)c(C)n1-c1ccc(Cl)cc1 | ? | -4% | 21µM* | i | 20% | 10%
Cc1ccc(/C=N/NC(=O)CCCOc2ccc(Cl)cc2Cl)cc1 | 15µM* | 15µM* | ? | ? | 15µM* | ?
COc1ccc(-n2cc(CNCCN3CCOC3=O)c(-c3ccccc3Cl)n2)cc1 | -8% | -3% | i | i | 7% | -6%
C/C(N)=C(/C#N)C(=O)CSc1nc2cc(Cl)ccc2s1 | -16% | 35µM* | ? | i | -1% | -1%
CCc1ccc(S(=O)(=O)Nc2cc3c(cc2C)n(C)c(=O)n3C)cc1 | 15µM* | 16µM* | i | 5.2µM* | ? | -7%
CCOc1ccc(N(C)S(=O)(=O)c2ccc(-c3cc(C)no3)s2)cc1 | 7.3µM* | 12µM* | ? | 5.8µM* | 4.6µM* | 9.2µM*
O=C(Nc1ccc(C(=O)NC2CCCCC2)cc1)c1cccnc1 | 18µM* | ? | i | i | 5% | 2%
CCOc1cc(/C=C2\N=C(C)OC2=O)cc(Br)c1OCC(=O)OC | 13% | -4% | i | i | 9.2µM* | 12µM*
SMILES | HT1080 IDH1KD tx | HT1080NT lethal | KB-V1 cytotox | KB-3-1 cytotox | MCF10A rerep | SW480 rerep
O=C1NC(=S)S/C1=C/c1ccc(OC(=O)c2ccco2)cc1 | -3% | -4% | i | i | ? | 2%
COc1cccc(C(N)=O)c1 | 0% | 3% | i | i | 4% | -3%
Cc1cc(C(=O)N/N=C/c2ccc(OC(=O)c3ccccc3Br)cc2)n[nH]1 | -13% | -17% | i | i | 0% | -3%
CCc1ccc(OCC(=O)N/N=C(\C)c2ccc3c(c2)OCCO3)cc1 | 6% | 3% | i | i | 1% | -4%
Cc1ccc(NC(=S)N/N=C2/CCCCc3ccccc32)cc1 | -29% | -21% | i | i | ? | -14%
Cn1c(NCc2ccncc2)nc2cc(-c3ccsc3)sc2c1=O | 6% | 3% | i | i | / | /
CN1CCN(C(=O)CN(c2cccc(Cl)c2)S(=O)(=O)c2ccccc2)CC1 | 0% | 6% | i | i | -5% | 3%
Cc1ccc(Cl)cc1Nc1nc(-c2cccnc2)cs1 | -21% | -26% | i | i | ? | -5%
COc1ccc2sc3c(=O)[nH]c4ccccc4c3c2c1 | -15% | -22% | ? | ? | ? | 5%
CCn1c(=N)c(C(=O)NC)cc2c(=O)n3cccc(C)c3nc21 | -1% | -23% | i | i | ? | 13µM*
Fc1ccc(-n2nnc(-c3cccnc3Cl)n2)cc1 | -1% | -1% | i | i | 9% | 2%
CC1CCCCN1C(=O)CSc1nnc2c(n1)[nH]c1ccc(F)cc12 (centres undefined) | 0% | 18% | i | i | 6% | -4%
Fc1cc(Br)ccc1NC(=S)Nc1ccccc1 | 16% | 18% | 15µM* | ? | ? | -6%
